About 2,000 (36%) of roughly 5,500 compounds were called active. Inconclusive results (about 18%) are left out. Cut-off read from the data, not from the text of the source: active = normalized growth mostly below about 0.91 (no sharp cut-off); inconclusive = no clear call, values can overlap the other calls; inactive = mostly above about 0.92. The list shows a part of the results.
Experiment: chemical genetic growth profiling, strain panel (AID 1159580);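 note: tested at 20 µM; growth read once vehicle control cultures reached saturation at 30 °C; 1 = growth at the plate median or of vehicle wells; lower values mean less growth of the strain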
Settings: growth OD

Measured: normalized growth

NC(=NCCC[C@H](N)C(=O)O)N[N+](=O)[O-]
inactive: S. cerevisiae deletion strains, locus YJL187C, strain SWE1 (second series), hits give low values 0.983 | S. cerevisiae deletion strains, locus YJR043C, strain POL32, hits give low values 0.995 | S. cerevisiae deletion strains, locus YKL009W, strain mrt4, hits give low values 1 | S. cerevisiae deletion strains, locus YKL068W, hits give low values 0.997 | S. cerevisiae deletion strains, locus YKL085W, strain MDH1 (second series), hits give low values 0.982 | S. cerevisiae deletion strains, locus YKL085W, strain MDH1, hits give low values 0.982 | S. cerevisiae deletion strains, locus YKL160W, strain elf1, hits give low values 1.01 | S. cerevisiae deletion strains, locus YKL190W, strain CNB1, hits give low values 0.99 | S. cerevisiae deletion strains, locus YKR001C, strain vps1, hits give low values 0.98 | S. cerevisiae deletion strains, locus YKR026C, strain gcn3, hits give low values 1.01 | S. cerevisiae deletion strains, locus YKR091W, strain srl3, hits give low values 1.02 | S. cerevisiae deletion strains, locus YLL001W, strain dnm1, hits give low values 1.02 | S. cerevisiae deletion strains, locus YLL026W, hits give low values 1.02 | S. cerevisiae deletion strains, locus YLL041C, strain sdh2, hits give low values 1.02 | S. cerevisiae deletion strains, locus YLR027C, strain aat2, hits give low values 1.03 | S. cerevisiae deletion strains, locus YLR039C, strain RIC1, hits give low values 0.971 | S. cerevisiae deletion strains, locus YLR058C, strain SHM2, hits give low values 1.01 | S. cerevisiae deletion strains, locus YLR102C, strain apc9, hits give low values 1.01 | S. cerevisiae deletion strains, locus YLR221C, strain rsa3, hits give low values 0.985 | S. cerevisiae deletion strains, locus YLR258W, strain gsy2, hits give low values 1.02 | S. cerevisiae deletion strains, locus YLR262C, strain YPT6 (second series), hits give low values 1.04 | S. cerevisiae deletion strains, locus YLR262C, strain YPT6, hits give low values 1.06 | S. cerevisiae deletion strains, locus YLR268W, strain sec22, hits give low values 1 | S. cerevisiae deletion strains, locus YLR320W, strain mms22, hits give low values 1.03 | S. cerevisiae deletion strains, locus YLR330W, strain CHS5, hits give low values 1.01 | S. cerevisiae deletion strains, locus YLR342W, strain FKS1 (second series), hits give low values 1.03 | S. cerevisiae deletion strains, locus YLR342W, strain FKS1, hits give low values 1.02 | S. cerevisiae deletion strains, locus YLR357W, strain rsc2, hits give low values 1.06 | S. cerevisiae deletion strains, locus YLR370C, strain arc18, hits give low values 1.02 | S. cerevisiae deletion strains, locus YLR371W, strain rom2, hits give low values 0.997 | S. cerevisiae deletion strains, locus YLR384C, strain iki3, hits give low values 1.03 | S. cerevisiae deletion strains, locus YLR418C, strain cdc73, hits give low values 1.04 | S. cerevisiae deletion strains, locus YML016C, strain PPZ1, hits give low values 1 | S. cerevisiae deletion strains, locus YML032C, strain rad52, hits give low values 0.989 | S. cerevisiae deletion strains, locus YML120C, strain ndi1, hits give low values 1.02 | S. cerevisiae deletion strains, locus YML124C, strain tub3, hits give low values 1 | S. cerevisiae deletion strains, locus YMR058W, strain fet3, hits give low values 1.04 | S. cerevisiae deletion strains, locus YMR078C, strain ctf18, hits give low values 0.997 | S. cerevisiae deletion strains, locus YMR125W, strain sto1, hits give low values 1.01 | S. cerevisiae deletion strains, locus YMR129W, hits give low values 1.02 | S. cerevisiae deletion strains, locus YMR205C, strain PFK2, hits give low values 1.03 | S. cerevisiae deletion strains, locus YMR223W, strain ubp8, hits give low values 1.05 | S. cerevisiae deletion strains, locus YMR231W, strain pep5, hits give low values 1.01 | S. cerevisiae deletion strains, locus YMR307W, strain GAS1, hits give low values 0.982 | S. cerevisiae deletion strains, locus YNL067W, strain RPL9B, hits give low values 0.973 | S. cerevisiae deletion strains, locus YNL071W, strain lat1, hits give low values 1.01 | S. cerevisiae deletion strains, locus YNL128W, strain TEP1, hits give low values 1.01 | S. cerevisiae deletion strains, locus YNL153C, strain GIM3, hits give low values 0.975 | S. cerevisiae deletion strains, locus YNL209W, strain ssb2, hits give low values 1.03 | S. cerevisiae deletion strains, locus YNL233W, strain BNI4, hits give low values 0.968 | S. cerevisiae deletion strains, locus YNL248C, strain rpa49, hits give low values 1.01 | S. cerevisiae deletion strains, locus YNL271C, strain bni1, hits give low values 1.01 | S. cerevisiae deletion strains, locus YNL298W, strain CLA4, hits give low values 1.01 | S. cerevisiae deletion strains, locus YNL307C, strain MCK1, hits give low values 1.01 | S. cerevisiae deletion strains, locus YNL322C, strain KRE1 (second series), hits give low values 1.03 | S. cerevisiae deletion strains, locus YNL322C, strain KRE1, hits give low values 0.994 | S. cerevisiae deletion strains, locus YNR049C, strain mso1, hits give low values 1.02 | S. cerevisiae deletion strains, locus YNR052C, strain pop2, hits give low values 1.01 | S. cerevisiae deletion strains, locus YOL006C, strain TOP1, hits give low values 0.974 | S. cerevisiae deletion strains, locus YOL012C, strain htz1 2.01 | S. cerevisiae deletion strains, locus YOL147C, strain pex11, hits give low values 1 | S. cerevisiae deletion strains, locus YOR001W, strain rrp6, hits give low values 1.04 | S. cerevisiae deletion strains, locus YOR061W, strain CKA2, hits give low values 1 | S. cerevisiae deletion strains, locus YOR069W, strain VPS5, hits give low values 1.01 | S. cerevisiae deletion strains, locus YOR070C, strain gyp1, hits give low values 1.02 | S. cerevisiae deletion strains, locus YOR080W, strain dia2, hits give low values 1.02 | S. cerevisiae deletion strains, locus YOR083W, strain WHI5, hits give low values 1.03 | S. cerevisiae deletion strains, locus YOR106W, strain vam3, hits give low values 1.05 | S. cerevisiae deletion strains, locus YOR136W, strain idh2, hits give low values 0.997 | S. cerevisiae deletion strains, locus YOR144C, strain elg1, hits give low values 1 | S. cerevisiae deletion strains, locus YOR184W, strain ser1, hits give low values 1.02 | S. cerevisiae deletion strains, locus YOR265W, strain rbl2, hits give low values 1.02 | S. cerevisiae deletion strains, locus YOR270C, strain vph1, hits give low values 1.04 | S. cerevisiae deletion strains, locus YOR290C, strain snf2, hits give low values 1.02 | S. cerevisiae deletion strains, locus YOR316C, strain cot1, hits give low values 1.01 | S. cerevisiae deletion strains, locus YPL051W, strain arl3, hits give low values 1.02 | S. cerevisiae deletion strains, locus YPL055C, strain LGE1, hits give low values 0.95 | S. cerevisiae deletion strains, locus YPL078C, strain atp4, hits give low values 1.03 | S. cerevisiae deletion strains, locus YPL106C, strain sse1, hits give low values 1.04 | S. cerevisiae deletion strains, locus YPL240C, strain hsp82, hits give low values 1.01 | S. cerevisiae deletion strains, locus YPL241C, strain CIN2, hits give low values 1 | S. cerevisiae deletion strains, locus YPR119W, strain clb2, hits give low values 0.997 | S. cerevisiae deletion strains, locus YPR141C, strain kar3, hits give low values 0.998 | S. cerevisiae deletion strains, locus YPR163C, strain tif3, hits give low values 0.997 | S. cerevisiae deletion strains, locus YPR167C, strain met16, hits give low values 0.999 | S. cerevisiae deletion strains, strain wtn01, hits give low values 1 | S. cerevisiae strains, strain wild type, hits give low values 1
